Our source for the outcome and AC50 values is PubChem BioAssay (EPA / NIEHS).

Inconclusive results are not listed. The source made the active and inactive calls. Rule for the calls, unless noted: active = hit-call score of the fitted dose curve at least 0.9, where 1 is the maximum; inactive = score below 0.9.

Assay [1] in a line: ATG_Sox_CIS: Attagene CIS-FACTORIAL HepG2 Assay for human SRY-box transcription factor (SOX) (AID 2282960). Conditions: HepG2 Attagene cis-factorial SOX reporter, mRNA; actives raise or lower the signal. Put shortly:
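HepG2 cells transiently transfected with multiple cis-regulated reporter units, then dosed for 24 h. Reporter mRNA quantified by RT-PCR, fluorescent labelling, HpaI digestion and capillary electrophoresis; bidirectional fit versus DMSO.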

Assay [2] deals with Oxysterols receptor LXR-alpha (Homo sapiens) (UniProt Q13133). The assay is described as follows: ATG_LXRa_TRANS: Attagene TRANS-FACTORIAL HepG2 Assay for human Liver X Receptor alpha (LXRa) (AID 2282980; active = hit-call score of the fitted dose curve at least 0.9, where 1 is the maximum). Conditions: HepG2 Attagene TRANS reporter, LXRa transactivation. In outline: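 Read-out: reporter transcript levels by RT-PCR plus capillary electrophoresis, fluorescence intensity. Transiently transfected HepG2, exogenous NR-GAL4 chimera, GAL4-UAS reporters; 24 h compound exposure. Activity = increase over DMSO negative control.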

Assay [3] addresses human RAR-related Orphan Receptor beta (RORb), RORB (gene 6096) (UniProt Q92753). The assay is described as follows: ATG_RORb_TRANS: Attagene TRANS-FACTORIAL HepG2 Assay for human RAR-related Orphan Receptor beta (RORb) (AID 2283010; active = hit-call score of the fitted dose curve at least 0.9, where 1 is the maximum). Put shortly:
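HepG2, transient MRTU transfection (GAL4-UAS reporters, exogenous NR-Gal4 chimeras); 24 h compound exposure; total RNA → RT-PCR → 6-FAM primer extension → HpaI digest → CE fluorescence. Positive direction vs DMSO baseline.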

Assay [4] in a line: ATG_VDRE_CIS: Attagene CIS-FACTORIAL HepG2 Assay for human Vitamin D Receptor Element (VDRE) (AID 2282968). The settings on record: HepG2 VDRE cis-reporter transcription, actives raise or lower the signal. In outline:
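Measures endogenous factor activity through cis-element-driven reporter transcripts in transiently transfected HepG2. Cells are treated 24 h; reporter mRNA is quantified by RT-PCR and capillary electrophoresis; fitting is bidirectional.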

For assay [5], the target named is Glucocorticoid receptor (Homo sapiens) (UniProt P04150). Briefly: ATG_GR_TRANS: Attagene TRANS-FACTORIAL HepG2 Assay for human Glucocorticoid Receptor (GR) (AID 2282978; active = hit-call score of the fitted dose curve at least 0.9, where 1 is the maximum;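 note: activators score as hits since higher reporter transcript over DMSO is fitted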). Conditions: HepG2 Attagene TRANS GR reporter, mRNA transcription. Put shortly: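 HepG2 cells transiently transfected with GAL4-UAS reporter units and exogenous GR-Gal4 chimera, dosed 24 h. Reporter mRNA by RT-PCR, FAM labeling, HpaI digest and capillary electrophoresis; gain-of-signal fit versus DMSO.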

In assay [6] the target is human Peroxisome Proliferator-activated Receptor delta (PPARd), PPARD (gene 5467) (UniProt Q03181). The assay is described as follows: ATG_PPARd_TRANS: Attagene TRANS-FACTORIAL HepG2 Assay for human Peroxisome Proliferator-activated Receptor delta (PPARd) (AID 2283002; active = hit-call score of the fitted dose curve at least 0.9, where 1 is the maximum). In outline: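 Transient HepG2 transfection (multiple GAL4-UAS RTUs, chimeric receptor-Gal4); 24 h dosing; total RNA → oligo(dT) RT → PCR → 6-FAM primer extension → HpaI cut → CE. Positive direction vs DMSO.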

Assay [7] can be described thus: CCTE_Shafer_MEA_acute_interburst_interval_mean: CCTE's Neural Acute Assay for Mean Interburst Interval, Shafer Lab (AID 2284016).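 Note: percent change of mean interburst interval versus each well's own pre-dose baseline; curves fitted for decrease in interburst interval relative to DMSO.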 Put shortly: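 Rat cortical cultures, DIV 13/15; 20 min equilibration, 40 min baseline, compound 0.03-40 uM, 40 min re-recording, 37 C. Spikes detected at 8x rms noise (300-5000 Hz band-pass). Endpoint: % change in interburst interval, fitted in loss direction vs DMSO.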

Assay [8] can be described thus: CCTE_Shafer_MEA_acute_burst_percentage_mean: CCTE's Neural Acute Assay for Percentage of Spikes in a Burst, Shafer Lab (AID 2284017).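 For AC50: curve fitted for loss of signal so potency reflects decreased burst percentage.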 Put shortly:
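Rat cortical cultures, DIV 13/15, 37 C. Spikes detected at 8x rms noise (300-5000 Hz band-pass). Burst spikes/total spikes averaged across electrodes per well; % change post- vs pre-treatment (40 min each), loss-of-signal fit vs DMSO.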

Assay [9] is described as follows: CCTE_Shafer_MEA_acute_burst_percentage_std: CCTE's Neural Acute Assay for Standard Deviation of Burst Percentage, Shafer Lab (AID 2284018).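 Note: fitted in the negative direction so actives lower burst percentage SD.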 In outline:
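Value is percent change from baseline in the across-electrode SD of spikes-in-bursts percentage, wells with >/= 10 active electrodes. Acute 40-min exposure to 0.03-40 uM on DIV 13 or 15 rat cortical cultures, recorded at 37 C after 40-min baseline.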

Assay [10] can be described thus: CCTE_Shafer_MEA_acute_per_network_burst_spike_number_mean: CCTE's Neural Acute Assay for Average Number of Spikes in a Network Burst, Shafer Lab (AID 2284019).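 For AC50: curve fitted for loss of signal so actives reduce spikes per network burst.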 Put shortly:
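Percent change from baseline in mean spikes per network burst, spikes detected at 8x rms noise. Each compound at 0.03-40 uM in at least three wells of rat cortical cultures, recorded 40 min before and 40 min during exposure.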

Assay [11] is described as follows: CCTE_Shafer_MEA_acute_per_network_burst_spike_number_std: CCTE's Neural Acute Assay for Standard Deviation of Number of Spikes in a Network Burst, Shafer Lab (AID 2284020).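 Note: fitted for decrease in spike-number SD versus DMSO so actives lower it.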 Put shortly:
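Endpoint: percent change from 40 min baseline in standard deviation of spikes per network burst, after 40 min compound exposure (0.03-40 uM, 37 C). Cortical rat neurons on MEA at DIV 13 or 15; spikes detected at 8x rms noise, 300-5000 Hz band-pass.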

Assay [12] is described as follows: CCTE_Shafer_MEA_acute_per_network_burst_electrodes_number_mean: CCTE's Neural Acute Assay for Mean Number of Electrodes in a Network Burst, Shafer Lab (AID 2284021).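 Note: curves fitted for decreases only so hits reduce electrodes per burst.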 Put shortly:
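Readout: % change in mean electrodes active per network burst, post- vs pre-treatment, each well. Spikes detected at 8x rms noise after 300-5000 Hz band-pass; rat cortical cultures, DIV 13/15, compounds 0.03-40 uM, DMSO baseline.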

Assay [13] can be described thus: CCTE_Shafer_MEA_acute_network_burst_percentage: CCTE's Neural Acute Assay for Percentage of Network Bursts, Shafer Lab (AID 2284022).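 Note: curves fitted for loss so actives lower network burst percentage.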 Put shortly:
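Rat cortical cultures, DIV 13/15; 20 min equilibration, 40 min baseline, compound 0.03-40 uM, 40 min recording, 37 C. Spikes: 300-5000 Hz band-pass, threshold 8x rms noise. Readout: % change in network-burst spike fraction; loss direction vs DMSO.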

Assay [14] is described as follows: CCTE_Shafer_MEA_acute_cross_correlation_area: CCTE's Neural Acute Assay for Area of Cross Correlation, Shafer Lab (AID 2284024).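 For outcome: rat primary cortical neuron networks on 48-well MEA at DIV 13 or 15 with 40 min exposure.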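 Note: area under pooled inter-electrode spike cross-correlation near zero lag as percent change from own baseline; curves fitted for loss of cross-correlation area so actives lower synchrony.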 Put shortly: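 Rat cortical cultures, DIV 13/15, MEA; spikes detected at 8x rms noise (300-5000 Hz band-pass). Compound 0.03-40 uM, ≥3 wells each. Readout: % change in pooled inter-electrode cross-correlation area vs own baseline; DMSO negative control.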

Assay [15] can be described thus: CCTE_Shafer_MEA_acute_cross_correlation_HWHM: CCTE's Neural Acute Assay for Cross Correlation at Half Width at Half Maximum, Shafer Lab (AID 2284026).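 For outcome: spontaneous network firing of rat primary cortical neurons on multiwell microelectrode arrays.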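 Note: percent change per well from pre-dose baseline in spike cross-correlogram half width; hits are a decrease in cross-correlogram half width relative to DMSO.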 In outline:
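Read-out: half width at half maximum of action-potential cross-correlogram, percent change versus pre-treatment baseline, fitted in loss direction against DMSO. Rat cortical cultures, DIV 13 or 15, dosed 0.03-40 uM, 40-min recordings at 37 C.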

Assay [16] can be described thus: CCTE_Shafer_MEA_acute_synchrony_index: CCTE's Neural Acute Assay for Synchrony, Shafer Lab (AID 2284027).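 Note: network synchrony index of spontaneous spiking in primary rat cortical neurons on MEAs; fitted for loss of signal so actives lower synchrony relative to DMSO.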 In outline:
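Rat cortical cultures, DIV 13/15; spikes detected at 8x rms noise, 300-5000 Hz band-pass. Compound 0.03-40 uM, ≥3 wells; 40-min pre- and post-exposure recordings, 37 C. Readout: % change in synchrony index; loss-of-signal fit vs DMSO.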

A short description of assay [17]: CCTE_Shafer_MEA_acute_LDH: CCTE's Lactate Dehydrogenase Assay for Cytotoxicity in the Neural Acute Assay, Shafer Lab (AID 2284086; active = hit-call score of the fitted dose curve at least 0.9, where 1 is the maximum;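 note: active means LDH release rises above DMSO vehicle level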). In outline: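 LDH absorbance at 490 nm in medium taken right after 40-min compound exposure; rat primary cortical neuron networks on MEA plates, days post-plating 13 or 15. Increase over DMSO baseline scored as cytotoxicity.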
Assay [18] can be described thus: ATG_RORE_CIS: Attagene CIS-FACTORIAL HepG2 Assay for human RAR-related Orphan Receptor Element (RORE) (AID 2282959). The settings on record: HepG2 Attagene cis-factorial RORE reporter, mRNA; actives raise or lower the signal. In outline:
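HepG2 cells carrying transiently transfected cis-regulated reporter units; RORE-driven reporter mRNA quantified 24 h post-dosing by RT-PCR, 6-FAM primer extension, HpaI digestion and capillary electrophoresis. Bidirectional fit versus DMSO.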

Assay [19] is described as follows: ATG_NF_kB_CIS: Attagene CIS-FACTORIAL HepG2 Assay for human Nuclear Factor Kappa B (NF-kB) (AID 2282991). The settings on record: HepG2 Attagene cis-factorial NF-kB reporter mRNA; actives raise or lower the signal. In outline:
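HepG2 cells transfected with cis-promoter-driven reporter units, so endogenous transcription factor activity is measured. Reporter mRNA quantified 24 h after dosing by RT-PCR and capillary electrophoresis, with bidirectional fitting against DMSO.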

Assay [20] concerns the target human Thyroid Receptor alpha (THRa1), THRA (gene 7067) (UniProt P10827). The assay is described as follows: ATG_THRa1_TRANS: Attagene TRANS-FACTORIAL HepG2 Assay for human Thyroid Receptor alpha (THRa1) (AID 2283014; active = hit-call score of the fitted dose curve at least 0.9, where 1 is the maximum). Put shortly: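 Transient HepG2 transfection, NR-Gal4 chimera driving GAL4-UAS reporters; 24 h compound exposure; total RNA, oligo(dT) RT, PCR, fluorescent primer extension, capillary electrophoresis. Upward direction vs DMSO control.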

Chain of human RAR-related Orphan Receptor beta (RORb), RORB (gene 6096) (Q92753 whole entry, looked up, the tested form may be a part): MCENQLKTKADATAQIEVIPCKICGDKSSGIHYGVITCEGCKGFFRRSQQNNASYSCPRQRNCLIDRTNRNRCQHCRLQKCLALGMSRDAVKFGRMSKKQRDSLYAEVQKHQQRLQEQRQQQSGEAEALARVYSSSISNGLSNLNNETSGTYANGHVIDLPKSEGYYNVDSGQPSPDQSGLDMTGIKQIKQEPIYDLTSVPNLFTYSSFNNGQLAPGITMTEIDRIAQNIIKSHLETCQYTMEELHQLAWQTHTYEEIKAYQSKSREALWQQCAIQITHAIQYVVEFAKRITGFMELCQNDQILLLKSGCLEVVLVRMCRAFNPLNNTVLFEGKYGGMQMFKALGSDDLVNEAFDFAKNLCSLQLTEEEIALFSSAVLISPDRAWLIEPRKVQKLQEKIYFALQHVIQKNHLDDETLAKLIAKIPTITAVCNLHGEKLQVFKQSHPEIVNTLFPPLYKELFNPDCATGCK
Chain of human Peroxisome Proliferator-activated Receptor delta (PPARd), PPARD (gene 5467) (Q03181 whole entry, looked up, the tested form may be a part): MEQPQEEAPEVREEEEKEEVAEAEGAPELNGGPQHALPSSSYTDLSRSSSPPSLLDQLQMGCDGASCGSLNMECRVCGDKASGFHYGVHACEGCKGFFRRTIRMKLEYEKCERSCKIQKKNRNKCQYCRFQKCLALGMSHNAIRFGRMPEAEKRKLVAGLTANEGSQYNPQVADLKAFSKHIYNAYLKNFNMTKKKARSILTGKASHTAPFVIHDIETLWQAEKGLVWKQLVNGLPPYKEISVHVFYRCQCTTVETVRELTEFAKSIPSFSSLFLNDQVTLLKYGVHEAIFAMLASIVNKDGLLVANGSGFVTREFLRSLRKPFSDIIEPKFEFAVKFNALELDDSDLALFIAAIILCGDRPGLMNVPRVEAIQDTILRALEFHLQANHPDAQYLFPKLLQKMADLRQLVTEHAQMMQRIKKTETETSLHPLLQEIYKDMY
Chain of Oxysterols receptor LXR-alpha (Homo sapiens) (Q13133 whole entry, looked up, the tested form may be a part): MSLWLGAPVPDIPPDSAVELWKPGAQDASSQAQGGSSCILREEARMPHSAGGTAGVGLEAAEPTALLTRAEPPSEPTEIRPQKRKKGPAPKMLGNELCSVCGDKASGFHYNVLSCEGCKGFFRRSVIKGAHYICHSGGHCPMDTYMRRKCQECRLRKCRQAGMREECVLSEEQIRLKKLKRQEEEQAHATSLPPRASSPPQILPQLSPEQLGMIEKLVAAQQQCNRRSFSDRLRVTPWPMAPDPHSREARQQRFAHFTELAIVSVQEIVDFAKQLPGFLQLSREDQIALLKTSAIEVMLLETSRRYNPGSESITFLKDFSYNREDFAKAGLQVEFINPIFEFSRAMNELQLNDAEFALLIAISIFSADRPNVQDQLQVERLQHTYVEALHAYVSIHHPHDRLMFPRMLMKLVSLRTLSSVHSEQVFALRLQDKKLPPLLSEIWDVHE
Chain of Glucocorticoid receptor (Homo sapiens) (P04150 whole entry, looked up, the tested form may be a part): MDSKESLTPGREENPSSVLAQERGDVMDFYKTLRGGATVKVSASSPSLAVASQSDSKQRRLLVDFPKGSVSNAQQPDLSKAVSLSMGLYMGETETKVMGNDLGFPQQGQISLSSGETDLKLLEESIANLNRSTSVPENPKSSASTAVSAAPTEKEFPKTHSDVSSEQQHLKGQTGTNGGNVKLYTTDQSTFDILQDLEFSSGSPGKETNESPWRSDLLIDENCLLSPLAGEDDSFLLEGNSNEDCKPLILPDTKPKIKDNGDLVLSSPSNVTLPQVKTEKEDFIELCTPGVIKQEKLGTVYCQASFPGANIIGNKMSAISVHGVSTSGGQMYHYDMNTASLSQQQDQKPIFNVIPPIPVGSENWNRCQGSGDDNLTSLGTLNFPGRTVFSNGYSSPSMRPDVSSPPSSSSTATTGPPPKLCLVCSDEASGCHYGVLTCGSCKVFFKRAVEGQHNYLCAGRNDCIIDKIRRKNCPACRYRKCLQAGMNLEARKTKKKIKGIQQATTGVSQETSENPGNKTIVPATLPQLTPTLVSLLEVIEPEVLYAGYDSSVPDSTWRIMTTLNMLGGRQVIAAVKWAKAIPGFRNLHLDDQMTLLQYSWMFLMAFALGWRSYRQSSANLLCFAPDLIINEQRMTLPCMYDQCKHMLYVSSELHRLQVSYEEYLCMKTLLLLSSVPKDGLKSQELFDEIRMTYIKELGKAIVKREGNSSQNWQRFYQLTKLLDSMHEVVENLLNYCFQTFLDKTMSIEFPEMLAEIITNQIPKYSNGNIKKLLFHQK
Chain of human Thyroid Receptor alpha (THRa1), THRA (gene 7067) (P10827 whole entry, looked up, the tested form may be a part): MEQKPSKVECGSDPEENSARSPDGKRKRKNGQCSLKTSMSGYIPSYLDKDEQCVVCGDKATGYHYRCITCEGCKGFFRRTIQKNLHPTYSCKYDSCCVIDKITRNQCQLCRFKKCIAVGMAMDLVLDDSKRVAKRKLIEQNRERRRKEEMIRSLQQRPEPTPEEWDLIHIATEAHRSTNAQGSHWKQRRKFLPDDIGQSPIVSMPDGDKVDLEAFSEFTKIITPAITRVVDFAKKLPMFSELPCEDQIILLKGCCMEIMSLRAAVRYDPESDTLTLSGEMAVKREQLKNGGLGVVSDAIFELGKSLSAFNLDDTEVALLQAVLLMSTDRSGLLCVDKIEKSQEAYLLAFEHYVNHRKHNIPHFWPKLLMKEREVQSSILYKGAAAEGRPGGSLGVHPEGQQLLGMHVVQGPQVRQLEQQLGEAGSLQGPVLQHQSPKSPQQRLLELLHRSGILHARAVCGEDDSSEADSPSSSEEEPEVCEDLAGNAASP

With `CC1=CCCC(C)(C)C12CCC(C)O2` (centres undefined), the result in [1], in assay [2] and in assay [3] was inactive.

`CCOC(=O)c1ccccc1`: the outcome in [4], in assay [2], in assay [6] and in assay [3] was inactive. In [5], the AC50 was 27.9 µM (active).

As to `CCC[Si](OC(C)=O)(OC(C)=O)OC(C)=O`, the compound was called inactive in assay [7], in assay [8], in [9], in [10], in assay [11] and in assay [12]. In addition, the compound was called inactive in assay [13], in assay [15], in assay [16] and in assay [17]. The AC50 in assay [14] was 0.072 µM (active).

Turning to `O=[N+]([O-])c1cc(S(=O)(=O)Nc2ccccc2)ccc1Nc1ccccc1`, the result in [7], in [12], in assay [13], in assay [14] and in assay [17] was inactive. Also, the AC50 is 25.1 µM (active) in [8]; 15 µM (active) in assay [9]; 1.26 µM (active) in assay [10]; 1.22 µM (active) in assay [11]; 20.9 µM (active) in assay [15]; 23.8 µM (active) in assay [16].

`CCC(C)(CCC(C)C)C(=O)O` (centres undefined): the compound was called inactive in assay [18], in assay [4], in assay [19], in assay [6] and in [3].

Consider `CCO[Si](CCCN)(OCC)OCC`, for which the outcome in assay [4], in assay [5], in assay [2], in [19], in assay [6] and in assay [3] was inactive.

For `COc1cc(CNC(=O)CCCC/C=C/C(C)C)ccc1O`, the compound was called inactive in [7], in assay [10], in assay [11], in assay [12], in assay [13] and in assay [14]. Moreover, the call in [17] was inactive. The AC50 in assay [8] is 4.25 µM (active); in [9] it was 8.5 µM (active); in [15], 5.46 µM (active); in assay [16], 5.59 µM (active).

For `COc1ccccc1Oc1c(NS(=O)(=O)c2ccc(C(C)(C)C)cc2)nc(-c2ncccn2)nc1OCCO`, in assay [7], the AC50 was 5.33 µM (active). For the same compound, the compound was called inactive in assay [8], in assay [9], in [10], in assay [11], in assay [12] and in [13]. In addition, the outcome in assay [14], in assay [15] and in assay [16] was inactive.

For the compound `CNC(=C[N+](=O)[O-])NCCSCc1csc(CN(C)C)n1`, the outcome in [18], in [2] and in assay [19] was inactive.

Take `COc1ccc(C(=O)c2ccccc2O)c(O)c1`: the compound was classed as inactive in assay [7], in assay [8], in [9], in assay [10], in [11] and in [12]. In addition, the call in assay [15], in [16] and in [17] was inactive. The AC50 is 0.003 µM (active) in assay [13] and 0.0203 µM (active) in [14].

Consider `CCCCCC[C@@H](O)C/C=C\CCCCCCCC(=O)O`, for which the compound was called inactive in [1], in assay [4], in assay [5], in assay [19] and in assay [20]. In addition, the AC50 in [6] is 27.3 µM (active).

Take `O=S(=O)(O)c1cccc2ccccc12`: the compound was called inactive in assay [6] and in [20].

Usually AC50 stands for the midpoint of the concentration-response curve, whichever way the signal moves.
